# From PubChem BioAssay (NCI)
# “And” between values parts separate entries of the source, which are not always exact repeats. Equal entries are not always repeated. This is part of a sample that, as a whole, favours compounds with a hit. Of some 79,000 tested, about 15% had one in any assay. A number with no mark means an inactive call. The source made the active and inactive calls. No stated cut-off is given here; in the data, active means growth inhibition above about 70%; inactive means the rest.
# How the values were obtained:
# [1] = NCI Yeast Anticancer Drug Screen. Data for the rad50 strain (AID 155);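 further: 0% = growth of vehicle-only cultures of the same strain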; details: S. cerevisiae rad50 strain growth inhibition, active compounds read high; at 50.0 µM unless noted
# Method in brief: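 Yeast carrying a defined DNA repair defect were exposed to test compounds, and growth was compared with vehicle-treated controls to give percent inhibition.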
# [2] = NCI Yeast Anticancer Drug Screen. Data for the mec2-1 strain (AID 157); details: S. cerevisiae mec2-1 strain, active compounds read high; at 50.0 µM unless noted
# Method in brief: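 Compounds were applied to mec2-1 yeast cells. Their growth was then compared with that of vehicle-treated cultures to give growth inhibition.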
# [3] = NCI Yeast Anticancer Drug Screen. Data for the sgs1 mgt1 strain (AID 161);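 further: 0% = growth of cultures given vehicle only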; details: S. cerevisiae sgs1 mgt1 strain, active compounds read high; at 50.0 µM unless noted
# Method in brief: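 This yeast growth screen uses a strain with defined DNA-repair lesions; compound-treated growth is compared with vehicle-treated growth.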
# [4] = NCI Yeast Anticancer Drug Screen. Data for the cln2 rad14 strain (AID 165);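 further: 0% = growth equal to vehicle treated cultures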; details: S. cerevisiae cln2 rad14 strain, active compounds read high; at 50.0 µM unless noted
# Method in brief: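 Strain: cln2 rad14 yeast, altered in cell cycle control and DNA damage repair. Read-out: growth inhibition vs vehicle.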
# [5] = NCI Yeast Anticancer Drug Screen. Data for the bub3 strain (AID 167); details: S. cerevisiae bub3 mutant strain, active compounds read high; at 50.0 µM unless noted
# Method in brief: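 Compounds were applied to a genetically altered yeast strain carrying a cell-cycle control defect. Growth inhibition was scored against vehicle-treated controls.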
# [6] = NCI Yeast Anticancer Drug Screen. Data for the mlh1 rad18 strain (AID 175); details: S. cerevisiae mlh1 rad18 strain growth inhibition, active compounds read high; at 50.0 µM unless noted
# Method in brief: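 A repair-deficient yeast strain is exposed to test compound, and growth is scored relative to vehicle-treated controls.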
Compound,growth inhibition [1],growth inhibition [2],growth inhibition [3],growth inhibition [4],growth inhibition [5],growth inhibition [6]
CC(=O)CC(=O)Nc1ccc2ccccc2c1,-1.9%,-12%,-8.3%,-36.4%,-37.9%,-14.6%
COc1cccc2c1C(=O)c1c(O)c3c(c(O)c1C2=O)CC1(O)CC3OC1(C)OC (stereo unspecified),1.2%,9.1%,-19.2%,24.2%,-1.35%,2.65%
S=C(Nc1ccc2c(c1)oc1ccccc12)c1cccs1,35.1%,16.6%,-36.2%,-7.25%,-9.6%,-4.6%
CC(C)NC(=O)OCc1c(COC(=O)NC(C)C)c(-c2ccc(F)cc2F)n2c1CCC2,12%,4%,10%,8.6%,-13.6%,-12.7%
CCO/C(C)=N\OC(=O)C(F)(F)F,-0.1%,-15.3%,6.55%,-15.6%,1.35%,-8.4%
COCC(C)OC(=O)COc1ccccc1 (stereo unspecified),1.05%,-21.6%,-10.4%,-46.5%,-4.35%,-6.65%
O=C1CSC(c2ccccc2Cl)N1N1C(=O)CSC1c1ccccc1Cl (stereo unspecified),32.4%,19.2%,28.1%,27.5%,24.3%,28.1%
O=c1nc(NCc2ccco2)ccn1C1OC(CO)C(O)C1O (stereo unspecified),12.3%,9.45%,12.6%,13.9%,-0.2%,14.6%
Cc1c(NC(=S)NC(=O)c2ccc([N+](=O)[O-])cc2)c(=O)n(-c2ccccc2)n1C,19.6%,5.7%,16.2%,17.9%,32.9%,18.6%
COC1=C2CC(C)CC(OC)C(O)C(C)/C=C(\C)C(OC(N)=O)C(OC)/C=C\C=C(/C)C(=O)NC(=C(/C=N/N(C)C)C1=O)C2=O (stereo unspecified),-11.3%,-63.5%,-35%,3.5%,-16.9%,-25.8%
CCOC(=O)C(C#N)=C(C)C,-12.6% and 26.9%,7.8% and 2.75%,-2.55% and 17%,-19.1% and -1.1%,0.65% and -13.8%,20.4% and 17.1%
O=C1c2cc(F)ccc2-c2c(F)ccc(F)c21,38.1%,8.7%,27.7%,11.1%,23.6%,23.5%
COc1cc(O)c(C/C=C/c2ccccc2)cc1O,49.6%,21.4%,27.6%,-12.3%,29.1%,64.9%
O=c1oc2ccccc2cc1-c1nc2ccccc2c(=O)[nH]1,17.8%,8.1%,-20.9%,13.7%,-4.9%,-50.9%
CNC(=O)C(C)NC(=O)C(Cc1ccccc1)NC(=O)c1ccccc1 (stereo unspecified),-33%,-52.7%,-6.45%,15.4%,5.2%,-11.7%
COc1cc2c3cc1Oc1cc(ccc1O)C[C@@H]1c4c(cc(OC)c(O)c4Oc4ccc(cc4)C[C@@H]3[N+](C)(C)CC2)CC[N+]1(C)C,-23.2%,-43.1%,-40.4%,68.6%,-35.6%,6.7%
O=C(c1ccccc1)C(C(Nc1ccccc1)c1ccccc1)N1CCOCC1 (stereo unspecified),6.65%,-5%,-16%,-47.3%,27.4%,22.6%
CCCCCCCCCCCCSC(=S)c1c(C)[nH]n(CCCCCCCCCCCC)c1=O,39.9%,25.9%,42.3%,26.2%,21.9%,12.8%
Nc1nc(-c2ccco2)cc(-c2ccco2)n1,-23.4%,-23.2%,-18.8%,12.8%,-20.1%,-31.1%
O=C(O)c1cc([N+](=O)[O-])cc2c(=O)c3cnccc3[nH]c12,-23.6%,-0.35%,-1.95%,-25.6%,-8.5%,-9.7%
Cc1cc(=O)oc2nn(CCO)c(C)c12,-35.3%,-17.6%,-10.1%,-41.9%,-10.6%,-13.7%

Compound,growth inhibition [1],growth inhibition [2],growth inhibition [3],growth inhibition [4],growth inhibition [5],growth inhibition [6]
COc1ccc(C)cc1NC(=O)Nc1ccccc1F,6.9%,15.2%,6.15%,3.3%,-0.4%,5.15%
CCN(C(=O)c1ccc(C(=O)N(CC)c2cccc(C)c2)cc1)c1cccc(C)c1,-24.4%,-3.55%,-9.85%,8.05%,6.15%,-1.7%
CC(C)CC(C(=O)NC1CCCCC1)N1C(=O)c2ccccc2C1=O (stereo unspecified),-17.1%,1.9%,-4.3%,-8.2%,-4.4%,20.7%
Cc1cc(C)c(CC(=O)c2ccccc2)c(C)c1,0%,-9.5%,-1.9%,-32%,0.95%,-5%
CNC(=O)c1n[nH]nc1Sc1c([N+](=O)[O-])ncn1C,-39%,-43%,-34.1%,-34.2%,-20.6%,-29.4%
CCC(O)C(C)(C)[N+](=O)[O-] (stereo unspecified),3.35%,-3.25%,-2.6%,-2.05%,-0.8%,0.35%
O=C(Nc1ccc(Cl)c(Cl)c1)Oc1cccc(NC(=S)Nc2ccccc2)c1,36.9%,90.2% (active),93% (active),91.5% (active),69.8%,94.7% (active)
Clc1cccc(Nc2ncnc3nc[nH]c23)c1,7.15%,0.25%,5.1%,-12.2%,-12.9%,0.5%
CC(C)(O)CCO,-38.4%,-40.4%,-17.4%,-10.7%,-25.9%,-33.1%
O=[N+]([O-])c1c[nH]c2ncnc(Cl)c12,4.25%,0.6%,0.35%,-6.8%,-3%,6.8%
Cn1c2c(c(=O)c3ccccc31)CC(O)C(C)(C)O2 (stereo unspecified),-23.6%,-35.7%,-6.4%,6%,3.35%,-2.65%
O=C(NCCO)c1c(O)c2ccccc2[nH]c1=O,2.8%,0.2%,-6.05%,12.9%,6.55%,2.9%
Cc1cccc(C)c1NC(=O)Nc1ccccc1C(N)=O,4.85%,22.8%,35.5%,-6.75%,17.1%,-17.4%
CCOC(=O)c1cn[nH]c1C,1.35%,-0.9%,-2.2%,-21.4%,-3.05%,-1.95%
C=C1CC(CCCC2CC(=C)C(=O)O2)OC1=O (stereo unspecified),5.8%,12.9%,-4.1%,-50.7%,-11.2%,6.15%
COc1ccc(/C=C(\C(=O)OCC(C)C)c2ccc(OC)c(OC)c2)cc1OC,2.6%,-17.1%,8.5%,-6.15%,-7.2%,16.4%
C[C@H]1/C(=C/C(=O)OCCN(C)C)CC[C@H]2[C@H]1C(=O)C[C@H]1C(C)(C)[C@@H](O)CC[C@]21C,1.2%,-1.75%,-0.55%,13.8%,15.9%,-34.1%
CC(C)N(C(C)C)S(=O)(=O)c1ccccc1C(O)(c1ccccc1)c1ccccc1,47.5%,-1.15%,39.4%,-7.35%,-0.95%,5.9%
CCOC(=O)C(c1ccc2c(c1)OCO2)C1(NC(=O)c2ccccc2)C(=O)C(C(=O)OC)C(=O)C1C(=O)OC (stereo unspecified),16.5%,6.15%,-6.7%,10%,1.4%,10.9%
CC1(c2ccccc2)CC/C(=C/c2ccccc2)C1=O (stereo unspecified),-5.4%,10.1%,25.9%,-43.5%,33.3%,18.3%
